What was measured:
[1] = molecular target: Sphingosine kinase 1 (Homo sapiens) (UniProt Q9NYA1); conditions: at 1 µM;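 further: mean SPHK1 inhibition value reported from the GSK PKIS kinase panel screen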
[2] = molecular target: T1, Sphingosine kinase 2 (Homo sapiens) (UniProt Q9NRA0); conditions: at 0.1 µM
T1 sequence (whole entry): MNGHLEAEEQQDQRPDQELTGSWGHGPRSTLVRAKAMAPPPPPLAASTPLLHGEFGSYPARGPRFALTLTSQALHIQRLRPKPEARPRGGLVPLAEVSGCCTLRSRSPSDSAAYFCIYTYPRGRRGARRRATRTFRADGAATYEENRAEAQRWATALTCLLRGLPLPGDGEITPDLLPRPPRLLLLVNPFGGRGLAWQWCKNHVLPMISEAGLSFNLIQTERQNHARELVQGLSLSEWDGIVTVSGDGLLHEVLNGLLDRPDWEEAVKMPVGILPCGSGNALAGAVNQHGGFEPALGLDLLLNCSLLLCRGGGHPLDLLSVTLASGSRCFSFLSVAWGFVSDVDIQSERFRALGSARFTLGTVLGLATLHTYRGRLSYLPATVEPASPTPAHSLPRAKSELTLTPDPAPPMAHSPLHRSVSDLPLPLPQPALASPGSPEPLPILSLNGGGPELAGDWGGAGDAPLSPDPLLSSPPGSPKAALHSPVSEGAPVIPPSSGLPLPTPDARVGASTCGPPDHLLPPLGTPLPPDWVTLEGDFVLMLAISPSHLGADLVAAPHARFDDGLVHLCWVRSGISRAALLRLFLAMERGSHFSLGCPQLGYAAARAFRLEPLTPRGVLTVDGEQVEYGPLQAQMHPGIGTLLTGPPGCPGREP

[3] = molecular target: T1, Sphingosine kinase 2 (Homo sapiens); conditions: at 1 µM
[4] = molecular target: Casein kinase II subunit alpha (Homo sapiens) (UniProt P68400); conditions: at 0.1 µM
[5] = molecular target: Casein kinase II subunit alpha (Homo sapiens) (UniProt P68400); conditions: at 1 µM
[6] = molecular target: T2, Inhibitor of nuclear factor kappa-B kinase subunit alpha (Homo sapiens) (UniProt O15111); conditions: at 0.1 µM
T2 sequence (whole entry): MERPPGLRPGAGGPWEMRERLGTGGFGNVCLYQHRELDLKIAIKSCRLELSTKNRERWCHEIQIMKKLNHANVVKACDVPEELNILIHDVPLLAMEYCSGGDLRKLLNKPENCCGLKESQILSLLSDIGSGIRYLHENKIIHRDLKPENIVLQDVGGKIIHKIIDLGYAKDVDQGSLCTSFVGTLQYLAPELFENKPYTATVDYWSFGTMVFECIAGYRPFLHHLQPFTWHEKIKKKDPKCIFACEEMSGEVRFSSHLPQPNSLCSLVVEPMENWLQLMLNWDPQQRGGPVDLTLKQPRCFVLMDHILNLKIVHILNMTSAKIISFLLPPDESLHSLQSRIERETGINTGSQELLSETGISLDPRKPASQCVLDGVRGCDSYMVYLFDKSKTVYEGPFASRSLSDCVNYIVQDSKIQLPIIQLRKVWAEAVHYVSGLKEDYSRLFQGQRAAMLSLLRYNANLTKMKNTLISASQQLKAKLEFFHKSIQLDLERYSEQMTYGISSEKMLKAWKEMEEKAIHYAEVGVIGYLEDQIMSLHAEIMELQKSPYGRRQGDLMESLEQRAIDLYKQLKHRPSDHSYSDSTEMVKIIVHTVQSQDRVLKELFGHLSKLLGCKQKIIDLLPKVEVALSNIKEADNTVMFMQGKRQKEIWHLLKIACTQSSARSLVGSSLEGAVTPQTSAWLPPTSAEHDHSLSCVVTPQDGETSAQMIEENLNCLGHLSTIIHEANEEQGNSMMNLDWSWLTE

[7] = molecular target: T2, Inhibitor of nuclear factor kappa-B kinase subunit alpha (Homo sapiens); conditions: at 1 µM
[8] = molecular target: T3, Inhibitor of nuclear factor kappa-B kinase subunit beta (Homo sapiens) (UniProt O14920); conditions: at 0.1 µM
T3 sequence (whole entry): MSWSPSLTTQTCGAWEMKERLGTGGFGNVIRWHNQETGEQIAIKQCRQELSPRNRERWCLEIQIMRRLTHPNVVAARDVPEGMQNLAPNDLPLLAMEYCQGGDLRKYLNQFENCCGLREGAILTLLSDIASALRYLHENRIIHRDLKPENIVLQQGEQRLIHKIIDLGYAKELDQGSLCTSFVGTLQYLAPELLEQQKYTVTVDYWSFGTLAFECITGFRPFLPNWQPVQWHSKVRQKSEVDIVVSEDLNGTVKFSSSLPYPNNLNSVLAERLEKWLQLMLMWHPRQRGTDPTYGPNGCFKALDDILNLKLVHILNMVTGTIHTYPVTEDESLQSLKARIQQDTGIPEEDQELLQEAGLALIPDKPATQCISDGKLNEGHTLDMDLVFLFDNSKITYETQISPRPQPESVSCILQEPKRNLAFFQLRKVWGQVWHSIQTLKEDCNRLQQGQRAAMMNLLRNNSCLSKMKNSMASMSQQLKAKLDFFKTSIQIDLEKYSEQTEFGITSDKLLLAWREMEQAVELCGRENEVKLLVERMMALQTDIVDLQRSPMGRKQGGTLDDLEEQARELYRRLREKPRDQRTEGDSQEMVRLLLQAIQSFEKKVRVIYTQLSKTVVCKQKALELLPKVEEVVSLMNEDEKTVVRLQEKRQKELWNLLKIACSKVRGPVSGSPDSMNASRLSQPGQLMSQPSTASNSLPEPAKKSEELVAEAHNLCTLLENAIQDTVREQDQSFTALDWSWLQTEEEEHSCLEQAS

[9] = molecular target: T3, Inhibitor of nuclear factor kappa-B kinase subunit beta (Homo sapiens); conditions: at 1 µM
[10] = molecular target: T4, Inhibitor of nuclear factor kappa-B kinase subunit epsilon (Homo sapiens) (UniProt Q14164); conditions: at 0.1 µM
T4 sequence (whole entry): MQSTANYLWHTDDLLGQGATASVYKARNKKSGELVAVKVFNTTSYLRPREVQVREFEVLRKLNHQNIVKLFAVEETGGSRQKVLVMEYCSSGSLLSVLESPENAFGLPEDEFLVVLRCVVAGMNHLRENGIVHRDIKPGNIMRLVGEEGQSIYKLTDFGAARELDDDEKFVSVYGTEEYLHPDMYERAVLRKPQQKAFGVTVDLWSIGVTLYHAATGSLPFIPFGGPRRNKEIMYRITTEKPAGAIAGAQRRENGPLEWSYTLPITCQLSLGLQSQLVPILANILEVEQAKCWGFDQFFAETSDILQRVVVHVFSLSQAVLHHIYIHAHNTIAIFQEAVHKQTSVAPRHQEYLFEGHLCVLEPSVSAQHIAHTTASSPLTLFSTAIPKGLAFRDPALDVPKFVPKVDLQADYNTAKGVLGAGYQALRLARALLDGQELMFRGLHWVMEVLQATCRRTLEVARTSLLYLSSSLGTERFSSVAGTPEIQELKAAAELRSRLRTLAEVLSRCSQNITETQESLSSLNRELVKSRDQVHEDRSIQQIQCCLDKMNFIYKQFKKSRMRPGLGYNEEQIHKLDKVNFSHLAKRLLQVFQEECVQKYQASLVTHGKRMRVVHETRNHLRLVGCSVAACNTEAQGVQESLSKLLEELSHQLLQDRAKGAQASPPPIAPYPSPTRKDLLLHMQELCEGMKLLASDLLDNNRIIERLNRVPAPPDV

[11] = molecular target: T4, Inhibitor of nuclear factor kappa-B kinase subunit epsilon (Homo sapiens); conditions: at 1 µM
[12] = molecular target: T5, Serine/threonine-protein kinase Nek1 (Homo sapiens) (UniProt Q96PY6); conditions: at 0.1 µM
T5 sequence (whole entry): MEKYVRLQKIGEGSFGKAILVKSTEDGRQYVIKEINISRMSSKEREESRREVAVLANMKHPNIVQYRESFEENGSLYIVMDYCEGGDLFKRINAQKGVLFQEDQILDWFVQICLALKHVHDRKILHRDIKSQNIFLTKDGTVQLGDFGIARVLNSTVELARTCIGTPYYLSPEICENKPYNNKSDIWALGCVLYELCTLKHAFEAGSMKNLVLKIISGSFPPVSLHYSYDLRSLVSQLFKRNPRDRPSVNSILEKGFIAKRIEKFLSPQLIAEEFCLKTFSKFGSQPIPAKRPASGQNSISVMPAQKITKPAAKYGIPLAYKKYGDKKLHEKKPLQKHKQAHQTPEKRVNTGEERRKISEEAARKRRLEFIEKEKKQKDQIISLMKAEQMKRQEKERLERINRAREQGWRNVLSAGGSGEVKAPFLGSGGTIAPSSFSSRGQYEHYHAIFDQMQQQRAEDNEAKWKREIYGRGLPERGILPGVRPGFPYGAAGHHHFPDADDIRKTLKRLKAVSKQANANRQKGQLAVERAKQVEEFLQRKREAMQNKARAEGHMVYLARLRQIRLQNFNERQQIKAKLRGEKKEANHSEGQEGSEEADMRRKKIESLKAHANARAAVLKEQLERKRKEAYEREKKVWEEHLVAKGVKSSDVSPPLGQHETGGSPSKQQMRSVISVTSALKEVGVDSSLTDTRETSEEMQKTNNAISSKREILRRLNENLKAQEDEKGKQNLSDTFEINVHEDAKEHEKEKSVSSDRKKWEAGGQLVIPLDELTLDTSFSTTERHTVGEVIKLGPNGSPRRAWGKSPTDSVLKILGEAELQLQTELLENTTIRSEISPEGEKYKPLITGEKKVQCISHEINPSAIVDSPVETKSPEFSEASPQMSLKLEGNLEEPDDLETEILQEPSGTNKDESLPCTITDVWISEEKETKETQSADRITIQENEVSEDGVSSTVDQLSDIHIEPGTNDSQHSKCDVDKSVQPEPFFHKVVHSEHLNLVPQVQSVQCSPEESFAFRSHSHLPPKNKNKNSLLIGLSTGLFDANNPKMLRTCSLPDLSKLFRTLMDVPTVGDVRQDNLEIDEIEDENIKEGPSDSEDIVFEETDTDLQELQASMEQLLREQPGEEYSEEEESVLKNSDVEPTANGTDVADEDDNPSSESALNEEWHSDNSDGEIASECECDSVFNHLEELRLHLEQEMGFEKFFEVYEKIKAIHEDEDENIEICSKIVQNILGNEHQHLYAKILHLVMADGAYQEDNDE

[13] = molecular target: T5, Serine/threonine-protein kinase Nek1 (Homo sapiens); conditions: at 1 µM
[14] = molecular target: T6, Serine/threonine-protein kinase Nek2 (Homo sapiens) (UniProt P51955); conditions: at 0.1 µM
T6 sequence (whole entry): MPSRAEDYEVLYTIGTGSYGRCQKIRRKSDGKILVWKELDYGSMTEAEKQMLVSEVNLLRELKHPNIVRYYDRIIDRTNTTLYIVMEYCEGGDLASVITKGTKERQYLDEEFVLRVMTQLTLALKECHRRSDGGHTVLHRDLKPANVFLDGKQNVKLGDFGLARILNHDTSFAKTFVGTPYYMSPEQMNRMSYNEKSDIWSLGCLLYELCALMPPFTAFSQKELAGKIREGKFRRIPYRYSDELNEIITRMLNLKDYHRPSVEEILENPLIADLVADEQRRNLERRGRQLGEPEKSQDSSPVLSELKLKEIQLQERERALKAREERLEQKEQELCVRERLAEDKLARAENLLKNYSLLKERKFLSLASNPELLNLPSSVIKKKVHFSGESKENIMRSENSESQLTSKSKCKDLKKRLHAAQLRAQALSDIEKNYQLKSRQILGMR

[15] = molecular target: T6, Serine/threonine-protein kinase Nek2 (Homo sapiens); conditions: at 1 µM
[16] = molecular target: Serine/threonine-protein kinase Nek6 (Homo sapiens) (UniProt Q9HC98); conditions: at 0.1 µM
[17] = molecular target: Serine/threonine-protein kinase Nek6 (Homo sapiens) (UniProt Q9HC98); conditions: at 1 µM
[18] = molecular target: Serine/threonine-protein kinase Nek7 (Homo sapiens) (UniProt Q8TDX7); conditions: at 0.1 µM
[19] = molecular target: Serine/threonine-protein kinase Nek7 (Homo sapiens) (UniProt Q8TDX7); conditions: at 1 µM
[20] = molecular target: T7, Serine/threonine-protein kinase Nek9 (Homo sapiens) (UniProt Q8TD19); conditions: at 0.1 µM;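 further: reported value is the mean percent inhibition of NEK9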
T7 sequence (whole entry): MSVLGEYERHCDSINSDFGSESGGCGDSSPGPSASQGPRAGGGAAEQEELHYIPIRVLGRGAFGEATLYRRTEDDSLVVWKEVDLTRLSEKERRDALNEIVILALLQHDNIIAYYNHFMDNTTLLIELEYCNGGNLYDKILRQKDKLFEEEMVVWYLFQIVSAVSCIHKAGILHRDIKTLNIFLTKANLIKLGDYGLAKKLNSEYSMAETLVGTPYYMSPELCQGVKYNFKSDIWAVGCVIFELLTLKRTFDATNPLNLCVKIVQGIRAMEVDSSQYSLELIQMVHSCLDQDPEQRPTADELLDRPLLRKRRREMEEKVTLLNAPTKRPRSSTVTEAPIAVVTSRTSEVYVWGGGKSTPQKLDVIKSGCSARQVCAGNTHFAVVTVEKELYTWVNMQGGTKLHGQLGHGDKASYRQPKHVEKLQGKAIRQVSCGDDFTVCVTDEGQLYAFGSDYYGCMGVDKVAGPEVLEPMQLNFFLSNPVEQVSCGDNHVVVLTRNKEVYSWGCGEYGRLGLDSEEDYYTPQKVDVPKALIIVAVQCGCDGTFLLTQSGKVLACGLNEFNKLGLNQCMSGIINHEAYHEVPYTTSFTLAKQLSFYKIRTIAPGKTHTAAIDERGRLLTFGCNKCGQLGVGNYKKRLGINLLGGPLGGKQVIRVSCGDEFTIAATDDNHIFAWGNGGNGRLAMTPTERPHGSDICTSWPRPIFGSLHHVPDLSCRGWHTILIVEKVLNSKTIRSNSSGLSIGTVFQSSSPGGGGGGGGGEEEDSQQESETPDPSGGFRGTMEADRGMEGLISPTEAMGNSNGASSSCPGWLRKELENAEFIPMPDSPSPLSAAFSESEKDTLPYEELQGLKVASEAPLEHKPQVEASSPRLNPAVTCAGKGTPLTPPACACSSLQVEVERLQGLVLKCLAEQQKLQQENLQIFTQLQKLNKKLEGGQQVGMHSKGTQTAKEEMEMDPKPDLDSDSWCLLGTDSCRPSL

Sequence of Serine/threonine-protein kinase Nek7 (Homo sapiens) (Q8TDX7 whole entry, looked up): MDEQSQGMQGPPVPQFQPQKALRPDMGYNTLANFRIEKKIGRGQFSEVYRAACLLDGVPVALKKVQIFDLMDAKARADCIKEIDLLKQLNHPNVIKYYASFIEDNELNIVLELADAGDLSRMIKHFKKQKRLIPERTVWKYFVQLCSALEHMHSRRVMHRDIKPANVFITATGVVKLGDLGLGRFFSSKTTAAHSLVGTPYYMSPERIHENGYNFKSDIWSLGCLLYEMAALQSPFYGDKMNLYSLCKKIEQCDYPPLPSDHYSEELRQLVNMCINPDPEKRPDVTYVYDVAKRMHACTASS
Sequence of Serine/threonine-protein kinase Nek6 (Homo sapiens) (Q9HC98 whole entry): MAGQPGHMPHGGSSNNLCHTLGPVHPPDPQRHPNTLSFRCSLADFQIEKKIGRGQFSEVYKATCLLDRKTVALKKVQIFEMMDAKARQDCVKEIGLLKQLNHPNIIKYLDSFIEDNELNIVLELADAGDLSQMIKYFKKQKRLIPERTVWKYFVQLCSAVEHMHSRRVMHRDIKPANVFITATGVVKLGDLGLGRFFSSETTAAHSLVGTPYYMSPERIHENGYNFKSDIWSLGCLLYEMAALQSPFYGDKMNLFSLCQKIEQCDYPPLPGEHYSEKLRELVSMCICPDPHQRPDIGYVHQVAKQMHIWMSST
Sequence of Casein kinase II subunit alpha (Homo sapiens) (P68400 whole entry, looked up): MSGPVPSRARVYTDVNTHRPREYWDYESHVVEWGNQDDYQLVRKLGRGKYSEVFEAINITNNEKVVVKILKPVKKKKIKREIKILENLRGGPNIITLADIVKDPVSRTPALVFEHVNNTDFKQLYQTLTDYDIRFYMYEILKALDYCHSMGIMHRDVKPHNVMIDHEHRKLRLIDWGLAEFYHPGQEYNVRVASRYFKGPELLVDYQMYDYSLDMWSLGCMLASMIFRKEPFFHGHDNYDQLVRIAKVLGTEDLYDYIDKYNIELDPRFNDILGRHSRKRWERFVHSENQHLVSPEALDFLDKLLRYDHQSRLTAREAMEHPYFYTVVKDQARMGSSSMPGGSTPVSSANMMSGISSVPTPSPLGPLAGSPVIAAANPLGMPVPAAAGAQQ
Sequence of Sphingosine kinase 1 (Homo sapiens) (Q9NYA1 whole entry): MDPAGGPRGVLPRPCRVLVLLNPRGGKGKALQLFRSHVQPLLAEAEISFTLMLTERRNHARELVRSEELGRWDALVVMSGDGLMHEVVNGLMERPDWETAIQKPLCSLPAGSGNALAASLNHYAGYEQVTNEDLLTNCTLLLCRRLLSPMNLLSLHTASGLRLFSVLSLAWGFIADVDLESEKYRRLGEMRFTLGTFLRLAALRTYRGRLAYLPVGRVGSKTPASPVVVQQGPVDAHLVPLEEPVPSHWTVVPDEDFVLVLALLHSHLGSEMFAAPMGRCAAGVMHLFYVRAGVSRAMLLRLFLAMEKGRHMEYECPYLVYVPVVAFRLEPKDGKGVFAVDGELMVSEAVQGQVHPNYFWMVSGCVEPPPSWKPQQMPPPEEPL

Structure (SMILES)	inhibition [1] [%]	inhibition [2] [%]	inhibition [3] [%]	inhibition [4] [%]	inhibition [5] [%]	inhibition [6] [%]	inhibition [7] [%]	inhibition [8] [%]	inhibition [9] [%]	inhibition [10] [%]	inhibition [11] [%]	inhibition [12] [%]	inhibition [13] [%]	inhibition [14] [%]	inhibition [15] [%]	inhibition [16] [%]	inhibition [17] [%]	inhibition [18] [%]	inhibition [19] [%]	inhibition [20] [%]
CN(C)C(=O)O[C@H]1CN[C@H](C#Cc2cc3ncnc(Nc4ccc(OCc5cccc(F)c5)c(Cl)c4)c3s2)C1	-2.15	-0.26	0.69	0.63	0.63	1.66	2.62	3.17	-7.42	1.55	4.15	1.2	3.73	4.44	5.04	1.81	-0.96	3.6	2.54	7.4
NS(=O)(=O)c1ccc(NC=C2C(=O)Nc3ccc4ncsc4c32)cc1	3.96	1.68	2.35	15.7	46.4	13.6	23.5	10.6	19.2	19.3	65.4	3.02	6.96	5.94	8.12	1.57	7.78	7.6	13.9	9.07

Source: ChEMBL document CHEMBL1961873, “Compounds: GSK PKIS; Assays: Nanosyn kinase panel” (2012)
